Bioassay records: PubChem, Sanford-Burnham Center for Chemical Genomics
An excerpt weighted towards active compounds, which were near 4% of everything screened.
tim10-1 inh: tim10-1 yeast growth inhibition | S. cerevisiae tim10-1 ts strain growth, BacTiter-Glo, 24 h | inhibition, % at 20 µM | 330,000 compounds, 2.2% hits | AID 463190;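 active = inhibition of at least 40%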;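 also: mutant grown at 25 °C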
NALP1 yeast inh: blocks the NALP1 inflammasome reconstituted in yeast. S. cerevisiae NALP1/ASC/caspase-1 growth, X-gal OD620, 72 h. inhibition, % at 10 µM. 280,000 compounds, 0.61% hits; in the data active = inhibition mostly above about 24%, no sharp cut-off; inactive = mostly below about 32%
TIM10 inh: growth inhibitors of TIM10 yeast strain | S. cerevisiae TIM10 strain growth, BacTiter-Glo luminescence, 24 h | inhibition, % at 10 µM | 330,000 compounds, 1.4% hits | AID 463195;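 active = inhibition of 40% or more at the single tested concentration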;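 also: wild-type TIM10 isogenic control strain grown at permissive 25 °C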
NALP3 yeast inh: NALP3 inhibition in yeast. Yeast reconstituted NLRP3/ASC/caspase-1, beta-gal luminescence, 24 h. 330,000 compounds, 0.39% hits. inhibition, % at 10 µM;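 active = inhibition of 50% or more; inactive = inhibition below 50%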
tim23-1 inh: tim23-1 yeast growth inhibition | S. cerevisiae tim23-1 growth, BacTiter-Glo luminescence, 24 h | inhibition, % at 20 µM | 330,000 compounds, 1.3% hits | AID 463212;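 active = growth inhibition of the mutant yeast at or above 50%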;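 also: temperature-sensitive mutant grown at 25 °C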
tim10-1 confirm: tim10-1 yeast growth inhibition, confirmed; shares compounds with tim10-1 inh; S. cerevisiae tim10-1 ts strain growth, BacTiter-Glo, 24 h; inhibition, % at 20 µM; 7,400 compounds, 56% hits;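 active = inhibition of yeast growth at or above a set limit in either of two repeat tests at 20 µM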;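 also: tim10-1 mutant grown at permissive 25 °C to find synthetic lethal compounds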
tim10 confirm: confirmation of TIM10 yeast growth inhibitors; inhibition, % at 10 µM; S. cerevisiae tim10 strain growth, BacTiter-Glo luminescence, 24 h; 4,600 compounds, 63% hits; shares compounds with TIM10 inh;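 active = inhibition of yeast growth at or above a set limit in either of two replicates at 10 µM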; also: this counterscreen used the strain with wild-type TIM10
tim23-1 conf: tim23-1 yeast growth inhibition, confirmed; shares compounds with tim23-1 inh; S. cerevisiae tim23-1 growth, BacTiter-Glo luminescence, 24 h; inhibition, % at 20 µM; 4,400 compounds, 83% hits; AID 463218;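 active = inhibition above about 39% in either of two replicate wells at 20 µM, limit read from the data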;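 also: temperature-sensitive tim23-1 mutant grown at 25 °C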
A number is an active result; n = inactive; x = no result shown.

SMILES	tim10-1 inh	NALP1 yeast inh	TIM10 inh	NALP3 yeast inh	tim23-1 inh	tim10-1 confirm	tim10 confirm	tim23-1 conf
CCN(Cc1ccccc1)C(c1ccncc1)c1nnnn1C(C)(C)C (stereo not given)	41	n	n	n	53	39	x	n
Cc1ccc(-n2ncc3c2CC(C)(C)CC3NC(=O)CCN2CCCCC2=O)cc1 (stereo not given)	n	n	n	n	n	x	x	x
Cc1cc(C)n(-c2ccc(C(=O)NCc3ccc4c(c3)OCO4)cc2)n1	n	n	n	n	n	x	x	x
O=C(Nc1ccccc1)c1cc(-n2cnnc2)ccc1Cl	n	n	n	n	n	x	x	x
CCOc1ccc2nc(NC(=O)C3(C)CC3(Br)Br)sc2c1 (stereo not given)	50	x	n	n	74	40	x	38
COc1cccc2sc(N(CCN(C)C)C(=O)/C=C/c3cccs3)nc12	n	n	n	n	n	x	x	x
CC[C@H](C)[C@@H](C(=O)N1CCNCC1)n1cc([C@@H](N)CO)nn1	n	n	n	n	n	x	x	x
NNc1nc(-c2ccccc2Cl)c2cc(Br)ccc2n1	49	n	41	n	57	37	30	43
N#C/C(=C\c1c(Cl)cccc1Cl)c1nc2ccccc2[nH]1	63	n	48	n	61	53	52	73
COc1cccc(-n2c(SCC(N)=O)nnc2-c2c[nH]c3ccccc23)c1	n	n	n	n	n	x	x	x
CCOC(=O)C1=C(N)OC2=C(C(=O)CC(C)(C)C2)C1C1CCCCC1 (stereo not given)	45	n	n	n	56	34	x	46
O=C1c2ccccc2C(=O)c2c([N+](=O)[O-])ccc(O)c21	59	x	n	n	59	38	x	69
O=C(Oc1cccc2c(O)cccc12)c1ccccc1	47	n	n	n	79	n	x	50
Cc1cccc(C(=O)Oc2ccc3ccc(O)cc3c2)c1	n	n	n	n	n	x	x	x
Cc1ccc(S(=O)(=O)N(CC(=O)N2CCCC2)C2CCCCC2)cc1	n	n	n	n	n	x	x	x
Cc1nc(SCC(=O)Nc2ccc(CN3CCCC3)cc2)c2c(C)c(C)sc2n1	51	x	51	n	53	62	38	57
CCN(CC)S(=O)(=O)c1ccc(N/N=C/c2cc(OC)c(OC)cc2OC)nc1	n	n	n	n	n	x	x	x
O=c1c2c(nc3n1CCCCC3)-c1ccccc1CC21CCCC1	n	n	n	n	n	x	x	x
CCCOc1nc2ccccc2cc1/C=C/C(=O)O	n	n	n	n	n	x	x	x
O=C1Nc2ccccc2/C1=C/C(=O)c1cccs1	51	n	68	n	55	60	93	n
O=C1Nc2ccc(Br)cc2/C1=C/C1CC=CCC1 (stereo not given)	59	n	59	n	59	50	71	n
COC(=O)c1ccccc1NC1=C/C(=N\S(=O)(=O)c2cccs2)c2ccccc2C1=O	46	n	41	n	56	41	n	40
O=c1nc2s/c(=C\c3ccco3)c(=O)n2nc1Cc1ccc(F)cc1	71	n	78	n	53	76	80	n
O=[N+]([O-])c1ccc(Nc2c3ccccc3nc3ccccc23)cc1	63	n	49	n	73	54	50	68
Cc1ccc(C)c(N2CCN(C(=O)C(Cc3ccccc3)n3cccc3)CC2)c1 (stereo not given)	n	n	n	n	n	x	x	x
CC(=O)c1cccc(NC(=O)CSC(=O)c2ccccc2)c1	n	n	n	n	n	x	x	x
Cc1ccc(/C=c2\sc3nc(-c4ccco4)nn3c2=O)o1	n	x	n	n	n	x	x	x
O=[N+]([O-])c1ccc(NC(=S)NCCc2ccc(F)cc2)cc1	75	n	64	n	74	70	n	70
COC(=O)CCSCC(=O)Nc1ccc(C)c(S(=O)(=O)N2CCCCC2)c1	n	n	n	n	n	x	x	x
CC(C)Oc1ccc(CSc2nnc3n(C)c(=O)c4c5c(sc4n23)CCCC5)cc1	n	x	n	n	n	x	x	x
